# According to the supplement of paper PMC11732987, “Enantioselective OTUD7B fragment discovery through chemoproteomics screening and high-throughput optimisation” (Communications Chemistry, 2025):
# Unmarked numbers belong to inactive results.
# Key:
# Assay in all cases: log2 ratio of Biotin-Ahx-Ub-VS probe labelling (fragment/DMSO); higher = less target engagement (more negative = stronger competition), active = hit call of the paper (q ≤ 0.05, log2 ratio ≤ -1)
# Conditions in all cases: compound concentration: 200 uM; treatment time: 3 h
# OTUD6B = biological target: T1, OTUD6B (UniProt Q8N6M0)
# T1 sequence (whole entry): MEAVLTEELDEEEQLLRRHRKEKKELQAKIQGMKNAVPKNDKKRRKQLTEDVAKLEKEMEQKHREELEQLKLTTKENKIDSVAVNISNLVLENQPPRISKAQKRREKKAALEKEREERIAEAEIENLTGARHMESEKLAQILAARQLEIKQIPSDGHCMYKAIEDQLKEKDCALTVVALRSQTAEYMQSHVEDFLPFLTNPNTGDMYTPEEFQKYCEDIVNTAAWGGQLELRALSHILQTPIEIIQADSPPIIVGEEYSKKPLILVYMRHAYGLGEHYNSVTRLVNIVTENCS
# How it was run: (§1)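 Fragment (200 µM) or vehicle was incubated for 3 h with triplicate HEK293T lysate samples of 495 µg, which were then treated with Biotin-Ahx-Ub-VS at 0.5 µM final for 1 h. Labelled DUBs were enriched on NeutrAvidin, digested with LysC and trypsin, and analysed by diaPASEF LC-MS/MS. Values are average log2 fragment/vehicle ratios from an unpaired t-test on global-median-normalised Spectronaut label-free quantities, using proteins with ≥2 unique peptides.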
# OTUD7B = biological target: T2, OTUD7B (UniProt Q6GQQ9)
# T2 sequence (whole entry): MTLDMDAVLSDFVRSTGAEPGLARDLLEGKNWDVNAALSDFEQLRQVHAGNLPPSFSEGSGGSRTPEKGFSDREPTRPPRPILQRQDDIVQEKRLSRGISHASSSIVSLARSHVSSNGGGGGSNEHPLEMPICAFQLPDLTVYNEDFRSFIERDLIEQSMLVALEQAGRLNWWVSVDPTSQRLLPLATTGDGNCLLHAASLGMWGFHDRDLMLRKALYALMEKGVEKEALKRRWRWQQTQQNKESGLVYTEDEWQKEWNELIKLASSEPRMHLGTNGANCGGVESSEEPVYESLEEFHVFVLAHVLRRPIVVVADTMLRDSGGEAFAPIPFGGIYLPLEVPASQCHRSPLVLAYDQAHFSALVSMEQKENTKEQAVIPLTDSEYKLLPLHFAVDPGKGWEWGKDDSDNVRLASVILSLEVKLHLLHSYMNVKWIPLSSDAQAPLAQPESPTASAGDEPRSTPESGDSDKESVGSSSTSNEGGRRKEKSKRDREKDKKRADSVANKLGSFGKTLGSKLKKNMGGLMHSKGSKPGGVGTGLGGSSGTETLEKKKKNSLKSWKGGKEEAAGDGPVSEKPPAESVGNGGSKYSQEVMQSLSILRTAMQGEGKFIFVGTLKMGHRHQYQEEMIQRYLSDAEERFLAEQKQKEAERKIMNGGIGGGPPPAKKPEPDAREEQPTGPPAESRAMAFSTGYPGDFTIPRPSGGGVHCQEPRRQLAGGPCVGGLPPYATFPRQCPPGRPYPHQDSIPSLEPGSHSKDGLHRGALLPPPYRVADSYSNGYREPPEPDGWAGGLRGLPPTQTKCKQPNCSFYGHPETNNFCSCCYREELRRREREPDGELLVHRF
# How it was run: as §1
# PRPF8 = PRPF8 (UniProt Q6P2Q9)
# How it was run: as §1
# PSMD7 = biological target: T3, PSMD7 (UniProt P51665)
# T3 sequence (whole entry): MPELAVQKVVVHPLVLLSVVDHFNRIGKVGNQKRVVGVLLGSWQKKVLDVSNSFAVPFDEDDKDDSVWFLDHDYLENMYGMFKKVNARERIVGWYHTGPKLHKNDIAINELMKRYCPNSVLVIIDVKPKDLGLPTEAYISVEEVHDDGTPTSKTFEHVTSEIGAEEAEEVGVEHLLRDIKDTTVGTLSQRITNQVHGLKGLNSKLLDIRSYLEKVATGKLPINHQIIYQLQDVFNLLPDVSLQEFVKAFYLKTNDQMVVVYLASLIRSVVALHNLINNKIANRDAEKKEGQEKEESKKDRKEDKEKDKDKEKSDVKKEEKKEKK
# How it was run: as §1
# UCHL1 = UCHL1 (UniProt P09936)
# UCHL1, sequence (P09936 whole entry, looked up): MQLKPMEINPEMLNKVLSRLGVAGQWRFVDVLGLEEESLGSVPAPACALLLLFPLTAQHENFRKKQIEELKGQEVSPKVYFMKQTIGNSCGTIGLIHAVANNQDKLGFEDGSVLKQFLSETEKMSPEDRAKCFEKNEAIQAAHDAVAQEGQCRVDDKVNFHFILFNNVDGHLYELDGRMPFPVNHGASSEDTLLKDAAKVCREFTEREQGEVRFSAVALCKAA
# How it was run: as §1
# UCHL3 = biological target: T4, UCHL3 (UniProt P15374)
# T4 sequence (whole entry): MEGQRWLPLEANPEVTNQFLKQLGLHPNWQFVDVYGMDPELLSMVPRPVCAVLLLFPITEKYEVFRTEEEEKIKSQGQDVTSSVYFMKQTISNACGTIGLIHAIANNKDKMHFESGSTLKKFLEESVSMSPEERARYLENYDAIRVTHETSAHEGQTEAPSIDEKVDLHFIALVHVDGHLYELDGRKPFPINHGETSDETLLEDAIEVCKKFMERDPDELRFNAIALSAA
# How it was run: as §1
# UCHL5 = biological target: T5, UCHL5 (UniProt Q9Y5K5)
# T5 sequence (whole entry): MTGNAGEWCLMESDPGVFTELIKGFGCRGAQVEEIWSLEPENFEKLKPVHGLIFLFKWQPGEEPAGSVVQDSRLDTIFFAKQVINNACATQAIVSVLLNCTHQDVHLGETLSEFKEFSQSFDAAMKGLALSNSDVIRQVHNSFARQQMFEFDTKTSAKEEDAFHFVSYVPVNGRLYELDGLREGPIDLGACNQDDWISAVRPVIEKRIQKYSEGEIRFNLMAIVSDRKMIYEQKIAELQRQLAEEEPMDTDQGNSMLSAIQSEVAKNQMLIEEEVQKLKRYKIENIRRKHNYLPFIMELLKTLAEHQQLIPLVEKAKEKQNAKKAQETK
# How it was run: as §1
# USP10 = USP10 (UniProt Q14694)
# USP10, sequence (Q14694 whole entry): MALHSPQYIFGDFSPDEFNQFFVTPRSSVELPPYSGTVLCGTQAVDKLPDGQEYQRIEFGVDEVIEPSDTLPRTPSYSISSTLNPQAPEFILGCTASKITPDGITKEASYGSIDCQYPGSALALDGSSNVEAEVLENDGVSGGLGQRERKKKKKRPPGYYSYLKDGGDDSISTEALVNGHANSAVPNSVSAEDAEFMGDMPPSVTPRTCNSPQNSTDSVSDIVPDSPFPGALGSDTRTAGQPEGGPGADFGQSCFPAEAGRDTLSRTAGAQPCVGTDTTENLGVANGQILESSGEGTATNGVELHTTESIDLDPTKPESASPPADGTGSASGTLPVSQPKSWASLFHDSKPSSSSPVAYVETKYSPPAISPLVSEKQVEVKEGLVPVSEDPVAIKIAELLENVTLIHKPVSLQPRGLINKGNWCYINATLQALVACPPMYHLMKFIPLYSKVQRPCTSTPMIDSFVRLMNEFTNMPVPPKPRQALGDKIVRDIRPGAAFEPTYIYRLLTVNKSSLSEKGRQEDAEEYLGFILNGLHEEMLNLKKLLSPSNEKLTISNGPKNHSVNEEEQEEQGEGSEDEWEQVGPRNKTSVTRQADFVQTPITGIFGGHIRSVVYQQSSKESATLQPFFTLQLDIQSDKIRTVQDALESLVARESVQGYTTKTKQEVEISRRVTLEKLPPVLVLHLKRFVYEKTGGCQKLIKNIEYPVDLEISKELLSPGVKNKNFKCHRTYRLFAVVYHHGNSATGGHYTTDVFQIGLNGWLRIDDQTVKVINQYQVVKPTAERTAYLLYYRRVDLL
# How it was run: as §1
# USP15 = biological target: T6, USP15 (UniProt Q9Y4E8)
# T6 sequence (whole entry): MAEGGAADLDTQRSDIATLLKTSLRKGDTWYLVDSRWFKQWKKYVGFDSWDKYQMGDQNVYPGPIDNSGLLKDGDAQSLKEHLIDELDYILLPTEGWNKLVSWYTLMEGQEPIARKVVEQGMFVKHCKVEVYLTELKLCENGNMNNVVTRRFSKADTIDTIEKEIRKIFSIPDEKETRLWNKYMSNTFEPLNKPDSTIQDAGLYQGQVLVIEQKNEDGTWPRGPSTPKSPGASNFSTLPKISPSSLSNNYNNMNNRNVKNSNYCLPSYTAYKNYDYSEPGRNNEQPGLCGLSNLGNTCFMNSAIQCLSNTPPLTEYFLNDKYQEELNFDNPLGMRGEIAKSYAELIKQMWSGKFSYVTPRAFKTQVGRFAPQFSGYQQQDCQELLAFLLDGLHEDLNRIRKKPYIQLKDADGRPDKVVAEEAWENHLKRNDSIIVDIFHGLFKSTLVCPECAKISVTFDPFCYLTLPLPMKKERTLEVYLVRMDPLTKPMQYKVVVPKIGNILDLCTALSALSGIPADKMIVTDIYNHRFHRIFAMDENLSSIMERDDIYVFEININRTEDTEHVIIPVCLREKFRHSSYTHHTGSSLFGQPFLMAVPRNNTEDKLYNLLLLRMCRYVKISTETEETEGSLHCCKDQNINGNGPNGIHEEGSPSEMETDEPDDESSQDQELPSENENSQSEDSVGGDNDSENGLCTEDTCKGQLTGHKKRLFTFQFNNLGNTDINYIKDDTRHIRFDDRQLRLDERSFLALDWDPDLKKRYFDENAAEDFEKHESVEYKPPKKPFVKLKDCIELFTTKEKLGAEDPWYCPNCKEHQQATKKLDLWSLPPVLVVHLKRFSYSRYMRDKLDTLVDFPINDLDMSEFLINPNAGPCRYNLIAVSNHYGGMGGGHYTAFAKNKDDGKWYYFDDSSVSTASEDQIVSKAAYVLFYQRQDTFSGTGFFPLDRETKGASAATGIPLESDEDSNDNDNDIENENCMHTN
# How it was run: as §1
# USP16 = USP16 (UniProt Q9Y5T5)
# USP16, sequence (Q9Y5T5 whole entry, looked up): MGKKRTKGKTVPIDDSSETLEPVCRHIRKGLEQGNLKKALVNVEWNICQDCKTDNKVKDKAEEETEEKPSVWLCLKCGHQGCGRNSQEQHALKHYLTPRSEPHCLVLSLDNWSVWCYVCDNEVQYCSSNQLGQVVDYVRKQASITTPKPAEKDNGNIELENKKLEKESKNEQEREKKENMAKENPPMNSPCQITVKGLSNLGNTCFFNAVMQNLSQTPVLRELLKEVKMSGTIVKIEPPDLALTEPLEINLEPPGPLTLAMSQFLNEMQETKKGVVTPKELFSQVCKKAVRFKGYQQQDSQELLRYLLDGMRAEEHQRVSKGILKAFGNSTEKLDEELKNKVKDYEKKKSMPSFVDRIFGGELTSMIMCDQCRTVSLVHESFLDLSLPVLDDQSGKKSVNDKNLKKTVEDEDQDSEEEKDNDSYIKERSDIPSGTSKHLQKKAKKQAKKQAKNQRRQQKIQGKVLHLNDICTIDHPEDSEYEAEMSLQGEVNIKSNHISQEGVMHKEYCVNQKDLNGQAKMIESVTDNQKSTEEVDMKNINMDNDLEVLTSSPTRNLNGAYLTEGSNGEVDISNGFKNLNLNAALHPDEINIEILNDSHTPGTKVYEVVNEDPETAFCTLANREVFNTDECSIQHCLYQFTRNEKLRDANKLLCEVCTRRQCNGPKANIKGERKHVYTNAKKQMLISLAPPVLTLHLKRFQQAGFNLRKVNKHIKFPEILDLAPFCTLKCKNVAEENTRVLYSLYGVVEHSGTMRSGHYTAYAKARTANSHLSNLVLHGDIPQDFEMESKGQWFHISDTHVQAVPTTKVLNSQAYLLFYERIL
# How it was run: as §1
smiles,measurement,setting,value
CC(NC(=O)CCl)c1cnn(C2CC2)c1 (stereo not given),log2 ratio of Biotin-Ahx-Ub-VS probe labelling,OTUD6B,-0.174
same,log2 ratio of Biotin-Ahx-Ub-VS probe labelling,OTUD7B,-1.99 (active)
same,log2 ratio of Biotin-Ahx-Ub-VS probe labelling,PRPF8,-0.0754
same,log2 ratio of Biotin-Ahx-Ub-VS probe labelling,PSMD7,-0.168
same,log2 ratio of Biotin-Ahx-Ub-VS probe labelling,UCHL1,-1.3 (active)
same,log2 ratio of Biotin-Ahx-Ub-VS probe labelling,UCHL3,0.329
same,log2 ratio of Biotin-Ahx-Ub-VS probe labelling,UCHL5,-0.187
same,log2 ratio of Biotin-Ahx-Ub-VS probe labelling,USP10,-0.103
same,log2 ratio of Biotin-Ahx-Ub-VS probe labelling,USP15,-0.182
same,log2 ratio of Biotin-Ahx-Ub-VS probe labelling,USP16,-0.19
